# Screening results deposited in PubChem BioAssay by The Scripps Research Institute Molecular Screening Center.
# Compounds with a hit are over-represented: about 4.8% of the library has one in this group of screens.
# DAX1 inh-1 – inhibitors of human orphan nuclear receptor DAX1 (NR0B1) | P51843 | HEK293 Gal4-DAX1 luciferase reporter, luminescence | inhibition, % at 6.75 µM | 340,000 compounds, 0.99% hits | AID 504766;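 active means inhibition above the mean over all tested compounds plus 3 SD, cut at about 4.2% in these data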;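 further: 0% = DAX1-transfected cells with DMSO and 100% = empty-vector control cells with DMSO; inhibition shows as a rise in luminescence from relieved DAX1 repression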
# Target sequence (P51843 207-470 limits assumed): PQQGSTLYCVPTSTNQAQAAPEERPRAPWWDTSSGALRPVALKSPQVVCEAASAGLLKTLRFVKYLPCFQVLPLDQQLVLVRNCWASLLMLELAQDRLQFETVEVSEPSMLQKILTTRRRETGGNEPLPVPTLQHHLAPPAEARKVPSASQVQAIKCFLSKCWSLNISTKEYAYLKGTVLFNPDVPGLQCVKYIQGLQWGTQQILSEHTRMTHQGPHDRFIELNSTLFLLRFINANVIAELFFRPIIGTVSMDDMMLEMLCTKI
# ssDAF12 agonist – S. stercoralis DAF-12 activation, primary screen | HEK293 ssDAF-12/GRIP1 lit1-tk-luc reporter, luminescence; % of 3 µM dafachronic acid response | 370,000 compounds, 1% hits | activation, % at 6.8 µM;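 active means activation above the mean over all tested compounds plus 3 SD, cut at about 0.9% in these data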;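 further: 0% = DMSO-only wells and 100% = 3 µM delta7-dafachronic acid wells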
# SMARCA2 act – activators of SMARCA2 function; AID 652017; 370,000 compounds, 1% hits; activation, % at 9.1 µM; MG213 cells, MMTV-luciferase reporter, dexamethasone, overnight; in the data active means activation above about 7.8%;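 further: 0% = vehicle wells and 100% = reference activator wells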
# hgDAF12 agonist – activates the H. glycines DAF-12 receptor ligand-binding domain | HEK293 GAL4-hgDAF12 UAS-luciferase reporter, agonist luminescence; normalized to butyrate control | activation, % at 6.8 µM | 370,000 compounds, 1.8% hits | AID 687014;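 active means activation above a cutoff set at the mean of all screened compounds plus 3 SD, cut at about 10% in these data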;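 further: 0% = DMSO wells and 100% = sodium butyrate wells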
# DAX1 inh-2 – DAX1 (NR0B1) inhibition, primary screen | HEK293T StAR-luciferase reporter, SF-1/DAX-1 repression relief | 370,000 compounds, 1.1% hits | inhibition, % at 6.8 µM;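 active means inhibition above the mean over all tested compounds plus 3 SD, cut at about 3.6% in these data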;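 further: 0% = DAX-1 cells with DMSO and 100% = cells lacking DAX-1 with DMSO; higher inhibition means more luminescence from relief of DAX-1 repression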
# hcDAF12 agonist – activators of H. contortus DAF-12 nuclear receptor. activation, % at 6.8 µM. AID 652067. HEK293 hcDAF-12 lit1-tk-luc reporter, luminescence; 0% DMSO, 100% Δ7-dafachronic acid. 370,000 compounds, 1.4% hits;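 active means activation above the mean of all tested compounds plus 3 SD, cut at about 5.5% in these data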;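 further: 100% = response to 3 µM Δ7-dafachronic acid high control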
# DAX1 inh confirm – NR0B1 (human) inhibition, confirmation. shares compounds with DAX1 inh-2. HEK293T StAR-promoter luciferase reporter, SF-1/DAX-1 repression. inhibition, % at 6.8 µM. 2,400 compounds, 87% hits. AID 652134;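 active means inhibition above the average of every tested compound plus 3 SD, cut at about 3.8% in these data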;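 further: 0% = DAX-1 cells with DMSO and 100% = no DAX-1 control cells with DMSO; active compounds raise luminescence by relieving repression of the StAR reporter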
# SF1 mutant ctr – nonselective inhibitor or artifact in SF-1 mutant DAX1 counter-screen | shares compounds with DAX1 inh-2 | HEK293 StAR-luciferase, SF-1 AF2 mutant, luminescence | inhibition, % at 6.8 µM | 2,400 compounds, 78% hits | AID 652136;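 active means inhibition above the mean of all tested compounds plus 3 SD, cut at about 3% in these data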;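 further: 0% = DAX-1 transfected cells with DMSO and 100% = cells without DAX-1 with DMSO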
# SMARCA2 act conf – SMARCA2 activation, confirmation screen; activation, % at 9.1 µM; shares compounds with SMARCA2 act; MG213 cells, MMTV-luciferase with dexamethasone, luminescence, overnight; MG213 cells expressing E1A, Rb sequestered; DMSO wells 0%, reference activator 100%; 3,500 compounds, 30% hits;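 active means activation above its plate's cutoff, the mean activation of tested wells plus 3 SD, cut at about 7.9% in these data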
# VP16 Luc act – GAL4-VP16 reporter activation counter-screen | shares compounds with SMARCA2 act | HEK293 GAL4-VP16 pG5luc reporter, luciferase luminescence; scaled: DMSO wells 0%, SAHA wells 100% | activation, % at 9.1 µM | 3,500 compounds, 41% hits | AID 686939;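 active means activation above the solvent-only control well mean plus 3 SD, averaged across control plates, cut at about 5.2% in these data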
# LXRb hcDAF ctr – LXR-beta agonism as hcDAF-12 counter-screen; shares compounds with hcDAF12 agonist; HEK293 Gal4-LXR tk-luc reporter, luminescence, 24 h; normalized: DMSO 0%, positive control 100%; activation, % at 6.8 µM; 3,400 tested, under 10 active; AID 743027;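 active means mean percent activation of the reporter above a cutoff set as the average over tested compounds plus their standard deviation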
# hcDAF12 ag – confirmation of H. contortus DAF-12 agonists. 3,400 compounds, 61% hits. shares compounds with hcDAF12 agonist. AID 743032. HEK293 hcDAF-12 lit1-tk-luc reporter, luminescence; % of Δ7-dafachronic acid response. activation, % at 6.8 µM;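 active means mean activation across triplicate tests above the threshold derived from the earlier primary screen, cut at about 5.5% in these data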;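 further: 0% = DMSO only wells and 100% = 3 µM Δ7-dafachronic acid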
# hgDAF12 ag – hgDAF-12 agonism, confirmation assay. shares compounds with hgDAF12 agonist. HEK293 GAL4-hgDAF12 luciferase reporter, agonist mode; percent of butyrate response. activation, % at 6.8 µM. 3,300 compounds, 80% hits. AID 743050;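 active means mean activation over triplicate wells above the hit cutoff derived from the earlier primary screen, cut at about 11% in these data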;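 further: 0% = DMSO low control and 100% = 2 mM sodium butyrate high control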
# LXR ag 2 – counter-screen for DAF-12 agonists: agonists of human LXR-beta. shares compounds with hgDAF12 agonist. HEK293 Gal4-LXR luciferase reporter, 24 h. activation, % at 6.8 µM. 3,300 tested, under 10 active. AID 743051;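 active means mean activation of the triplicate above a set limit carried over from the primary screen, none filed active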
# Numbers without * were called inactive; / = no result shown.
SMILES,DAX1 inh-1,ssDAF12 agonist,SMARCA2 act,hgDAF12 agonist,DAX1 inh-2,hcDAF12 agonist,DAX1 inh confirm,SF1 mutant ctr,hgDAF12 ag,LXR ag 2,others
C=CCN1C(=O)[C@H](CC(=O)NCCCCc2ccccc2)[C@@]2(C(=O)OCC)CCCC=C12,/,-2,-2,-2,-2,-1,/,/,/,/,
O=S1(=O)c2ccc(Br)cc2OC[C@@H](Cc2ccccc2)N1Cc1cn(CCC2OCCCO2)nn1,/,-1,-2,5,-1,4,/,/,/,/,
CCOC(=O)CSc1nc2cc(OC)ccc2cc1C#N,2,1,4,13*,4.8*,7.2*,15*,8.1*,20*,1,LXRb hcDAF ctr=1;hcDAF12 ag=5
COC(=O)[C@]12C[C@H](CC(=O)NCc3cccs3)C(=O)N(Cc3cccc4ccccc34)C1=C[C@H](C1CCCC1)O[C@@H]2C,/,0,-3,-1,0,-2,/,/,/,/,
CC(C)(C)NC(=O)C(=O)N/N=C/c1ccc(Br)cc1,1,-1,3,4,0,0,/,/,/,/,
COc1cccc(N=Cc2nc(-c3ccccc3)oc2OC(C)=O)c1,4,-1,-3,0,0,2,/,/,/,/,
COc1ccc(C(=O)NC(=O)NC2(C(Cl)(Cl)Cl)OCCO2)cc1,3,1.0*,6,25*,12*,9.7*,16*,6.0*,20*,1,LXRb hcDAF ctr=1;hcDAF12 ag=9.1*
CCOC(=O)CSc1nc2ccc(C)cc2cc1C#N,4,0,7,14*,5.6*,8.9*,13*,10.0*,20*,1,LXRb hcDAF ctr=1;hcDAF12 ag=4
c1ccc(C2Nc3ccccc3Oc3ccccc32)cc1 (configuration not stated),0,-1,-4,0,0,-1,/,/,/,/,
CCc1ccc(Cn2c(=O)n(Cc3ccc(C(=O)NCCCOC)cc3)c(=O)c3ccccc32)cc1,/,-1,1,0,0,1,/,/,/,/,
CC1Oc2ccccc2C=C1/C=N/Nc1ccc(C(=O)O)cc1 (configuration not stated),-1,0.9*,-2,15*,6.3*,6.9*,19*,9.3*,14*,1,LXRb hcDAF ctr=2;hcDAF12 ag=15*
O=C(O)C(=O)/C(=C\c1cccc2ccccc12)c1ccc2ccccc2n1,1,0,0,1,1,2,/,/,/,/,
O=C(/C=C/c1ccco1)N1CCc2ccccc21,0,1.5*,9.6*,16*,10*,16*,13*,6.4*,21*,1,SMARCA2 act conf=17*;VP16 Luc act=10.0*;LXRb hcDAF ctr=2;hcDAF12 ag=11*
